# The list is not random: actives were taken first. Their share in the collection is about 4.6%.
# TIM10 inh – TIM10 yeast growth inhibition | inhibition, % at 10 µM | S. cerevisiae TIM10 strain growth, BacTiter-Glo luminescence, 24 h | actives 1.4% (n = 330,000);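 active = inhibition of 40% or more at the single tested concentration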;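 note: wild-type TIM10 isogenic control strain grown at permissive 25 °C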
# tim10-1 inh – growth inhibitors of tim10-1 mutant yeast; S. cerevisiae tim10-1 ts strain growth, BacTiter-Glo, 24 h; inhibition, % at 20 µM; actives 2.2% (n = 330,000); AID 463190;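 active = inhibition of at least 40%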;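 note: mutant grown at 25 °C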
# tim23-1 inh – inhibits growth of tim23-1 mutant yeast; S. cerevisiae tim23-1 growth, BacTiter-Glo luminescence, 24 h; actives 1.3% (n = 330,000); AID 463212; inhibition, % at 20 µM;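 active = growth inhibition of the mutant yeast at or above 50%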;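 note: temperature-sensitive mutant grown at 25 °C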
# NLRP3 yeast inh – inhibitors of NALP3 inflammasome in yeast. actives 0.39% (n = 330,000). inhibition, % at 10 µM. Yeast reconstituted NLRP3/ASC/caspase-1, beta-gal luminescence, 24 h;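 active = inhibition of 50% or more; inactive = inhibition below 50%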
# SKKanGAS inh – inhibitors of SKKanGAS S. pyogenes growth in kanamycin (SK-promoter or general growth effect) | AID 1662 | BacTiter-Glo, 6 h | actives 1.3% (n = 300,000) | inhibition, % at 7.5 µM;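 active = mean replicate score, as percent of positive control median, at least 50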;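 note: strain carries kanamycin resistance gene driven by streptokinase promoter and grows in 40 µg/ml kanamycin; loss of luminescence reflects streptokinase promoter inhibition or plain growth inhibition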
# tim10-1 conf – confirmation of tim10-1 mutant yeast growth inhibitors | S. cerevisiae tim10-1 ts strain growth, BacTiter-Glo, 24 h | shares compounds with tim10-1 inh | AID 463213 | actives 56% (n = 7,400) | inhibition, % at 20 µM;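 active = inhibition of yeast growth at or above a set limit in either of two repeat tests at 20 µM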;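 note: tim10-1 mutant grown at permissive 25 °C to find synthetic lethal compounds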
# tim10 confirm – confirmation of TIM10 yeast growth inhibitors | shares compounds with TIM10 inh | S. cerevisiae tim10 strain growth, BacTiter-Glo luminescence, 24 h | inhibition, % at 10 µM | actives 63% (n = 4,600) | AID 463215;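 active = inhibition of yeast growth at or above a set limit in either of two replicates at 10 µM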; note: this counterscreen used the strain with wild-type TIM10
# tim23-1 conf – tim23-1 yeast growth inhibition, confirmed | inhibition, % at 20 µM | actives 83% (n = 4,400) | S. cerevisiae tim23-1 growth, BacTiter-Glo luminescence, 24 h | shares compounds with tim23-1 inh;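 active = inhibition above about 39% in either of two replicate wells at 20 µM, limit read from the data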;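 note: temperature-sensitive tim23-1 mutant grown at 25 °C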
# Hits are given with their value; - = inactive; ? = inconclusive; . = not tested or not shown.
SMILES,TIM10 inh,tim10-1 inh,tim23-1 inh,NLRP3 yeast inh,SKKanGAS inh,tim10-1 conf,tim10 confirm,tim23-1 conf
N/C(=N\OC(=O)c1cccs1)c1cccc(Br)c1,90,57,80,-,-,59,86,51
Cc1ccccc1/C=C1\Sc2ccc(C(=O)N3CCN(c4ccccn4)CC3)cc2N(C)C1=O,-,-,-,-,?,.,.,.
O=C(COc1ccc(Cl)cc1Br)NC(=O)NC1CCCC1,-,51,52,-,.,39,.,63
COc1ccc(C2c3ccc4ccccc4c3Oc3ncn(CCN4CCOCC4)c(=N)c32)cc1 (centres undefined),-,-,-,-,-,.,.,.
Cc1ccccc1C(=O)O/N=C(\N)Cc1cccs1,90,67,77,-,-,70,69,80
CN(C1CCCCC1)S(=O)(=O)c1cc2c(cc1Cl)NC(=O)CO2,-,47,51,-,-,-,.,-
CN(C(=O)/C=C/c1ccc([N+](=O)[O-])s1)c1ccccc1,43,45,53,-,-,59,49,50
COc1cccc(-c2cc(C(=O)N/N=C/c3ccco3)c3ccccc3n2)c1,-,-,-,-,-,.,.,.
CCOc1ccccc1NC(=S)NC1CC2CCC1C2 (centres undefined),-,-,-,-,-,.,.,.
O=[N+]([O-])c1c(C(Cl)Cl)nn(-c2ccccc2)c1N1CCCC1,-,61,61,-,-,61,.,58
CCOC(=O)/C(=C\c1ccc(Cl)cc1)c1nc2sc(C)c(C)c2c(=O)[nH]1,44,48,72,-,-,49,-,61
CC1(c2nnc(-c3ccncc3)o2)CC(c2c(Cl)cccc2Cl)=NO1 (centres undefined),-,-,-,-,-,.,.,.
COc1ccc(C(CNC(=O)c2ccc(Cl)c(NC(=O)c3cccs3)c2)N2CCCC2)cc1 (centres undefined),-,-,-,-,-,.,.,.
Cn1cccc1/C=N/n1c(-c2ccc(C(C)(C)C)cc2)n[nH]c1=S,-,44,54,-,-,-,.,49
Cc1ccc(Nc2ccc([N+](=O)[O-])nc2[N+](=O)[O-])cc1,42,42,53,-,-,-,-,43
COc1ccccc1C/C(N)=N/OC(=O)c1cccs1,59,64,77,-,-,53,61,64
CCOC(=O)C1=C(CSc2nc(CC)c(C)cc2C#N)OC(N)=C(C#N)C1c1ccc(OC)cc1 (centres undefined),-,41,54,-,-,-,.,61
COc1ccc(-c2cc3ccccc3oc2=O)cc1NC(=O)c1ccc([N+](=O)[O-])o1,62,66,70,-,-,64,72,41
COc1ccc(S(=O)(=O)NCc2ccc(C)cc2)cc1,-,48,56,-,-,-,.,43
O=C(COc1ccc(Br)cc1Cl)NC(=O)NC1CCCC1,-,42,56,-,.,41,.,55
CCc1cc2c(=O)nc3n(c2s1)Cc1ccccc1/C3=C(/O)c1ccccc1Cl,-,59,66,-,-,42,.,40
COc1ccc(C(=O)NNC(=S)Nc2ccccc2)cc1,-,-,-,-,-,.,.,.
CCC1(c2ccccc2)NC(=O)N(CC(=O)NCC2COc3ccccc3O2)C1=O (centres undefined),-,-,-,-,.,.,.,.
CNCc1ccccc1Sc1cc(O)ccc1O,-,51,60,-,.,47,.,56
C=CC[C@@H](CC(=O)NCCO)C(=O)NC[C@H](OC(=O)[C@@H](CC=C)Cc1ccc(F)cc1)c1ccccc1,-,-,-,-,.,.,.,.
SMILES,TIM10 inh,tim10-1 inh,tim23-1 inh,NLRP3 yeast inh,SKKanGAS inh,tim10-1 conf,tim10 confirm,tim23-1 conf
N/C(=N\OC(=O)CCC1CCCC1)c1cccc([N+](=O)[O-])c1,-,48,50,-,-,38,.,-
CC1(C)Cc2c(ccc3ccccc23)C(=O)N1,-,-,-,-,-,.,.,.
O=C(Nc1ccccc1Cl)c1ccc([N+](=O)[O-])o1,48,50,67,-,-,56,57,68
CN(c1ccccc1)S(=O)(=O)c1ccc(C(=O)Nc2nnc(C3CC3)o2)cc1,-,-,-,-,-,.,.,.
CN(C)C(=O)C1C2NC(=S)N(c3cccc(Cl)c3)C1(C)Oc1ccc(Cl)cc12 (centres undefined),-,-,-,-,-,.,.,.
CC(=O)Nc1ccc(NC(=O)CSc2nc(N)c(NC(=O)c3ccccc3F)c(=O)[nH]2)cc1,-,-,-,-,-,.,.,.

# Screening data deposited in PubChem by several laboratories.
